About 1,000 (0.31%) of roughly 320,000 compounds were called active. This is one part of a sample in which actives are shown more often than they occur.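 Rule for the calls: active = activation above the mean of all tested compounds plus 3 SD, cutoff set per screening run (cut at about 20% in these data); inactive = the rest.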

Sequence of Oxytocin receptor (Homo sapiens) (P30559 whole entry, looked up): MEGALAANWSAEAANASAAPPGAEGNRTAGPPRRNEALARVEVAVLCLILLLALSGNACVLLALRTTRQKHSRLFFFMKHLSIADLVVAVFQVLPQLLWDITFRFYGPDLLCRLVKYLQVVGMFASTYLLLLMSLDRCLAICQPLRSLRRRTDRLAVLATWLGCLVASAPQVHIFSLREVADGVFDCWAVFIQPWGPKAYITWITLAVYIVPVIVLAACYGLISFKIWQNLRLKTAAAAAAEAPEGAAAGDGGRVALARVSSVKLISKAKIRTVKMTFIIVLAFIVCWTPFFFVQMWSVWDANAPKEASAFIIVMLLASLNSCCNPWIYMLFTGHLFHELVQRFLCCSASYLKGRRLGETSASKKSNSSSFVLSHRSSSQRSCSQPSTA

The assay has as its target Oxytocin receptor (Homo sapiens) (UniProt P30559). The assay is described as follows: human OXTR agonists, primary screen, fluorescence, CHO-OTR cells, Fluo-8 calcium (AID 2435).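 Note: peak over basal fluorescence ratio from a 100 s FLIPR kinetic read.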 The note with it: Fluo-8 calcium fluorescence, at 3 µM, stronger effect = higher value, normalized: DMSO 0%, oxytocin 100%.
Consider `NC(=O)C1CCN(C(=O)c2cn(-c3ccccc3)nc2-c2cccnc2)CC1`, for which the activation is 1.05% (inactive).
On to `COc1cccc(CNC(=O)c2nnn(CC(=O)Nc3cc(Cl)ccc3C)c2N)c1`, for which the activation was 2.37% (inactive).
For `Cc1ccc(CNC(=O)c2cccc3c2C(=O)c2ccc(N4CCC(C)CC4)cc2S3(=O)=O)cc1` the value was 40.5% (active).
Then `O=c1c2ccccc2nc2n1C(CSc1ccc(F)cc1)CN2` (configuration not stated), with 0.69% (inactive); and `NS(=O)(=O)c1ccc(CNC(=O)c2cccc(S(=O)(=O)N3CCc4ccccc43)c2)cc1`, with -0.73% (inactive).
For `O=C(CSc1nc2[nH]ncc2c(=O)[nH]1)Nc1ccc(F)cc1`, the activation was 0.71% (inactive).
In the case of `CCNc1ccc(C(=O)OCC(=O)N2c3ccccc3NC(=O)C2(C)C)cc1[N+](=O)[O-]`, the activation was -1.03% (inactive).
Consider `Cc1cccn2c(=O)c(/C=C(\C#N)C(N)=O)c(N3CCCCCC3)nc12`, for which the activation was -2.52% (inactive).
As to `CCCCc1nc(NCCN)c(C#N)c2c1CSC(C)(C)C2`, the activation is 7.89% (inactive).
For `CC(C)C(=O)Nc1cccc(NC(=S)NC(=O)C(c2ccccc2)c2ccccc2)c1` the value was 4.03% (inactive).
Take `O=C(c1cccnc1)N1CCN(S(=O)(=O)c2cccs2)CC1`: the activation is 0.18% (inactive).
For `Cn1c2ccccc2c(=O)c2c(=O)n(Cc3ccco3)c(COc3ccccc3)nc21` the value was 1.8% (inactive); for `CC(/C=C/c1ccccc1)=N\NC(=O)C1CC1(C)c1ccccc1` (configuration not stated), -2.09% (inactive); for `N#C/C(=C/c1ccc(N2CCCCC2)o1)C(=O)NCCc1c[nH]c2ccccc12`, 27.2% (active).
For `COc1ccc(Cl)cc1NC(=O)NCC1CCN(Cc2ccccc2F)CC1`, the activation was 19.8% (active).
In the case of `Cc1onc(-c2c(Cl)cccc2Cl)c1C(=O)NNC(=O)c1c(-c2c(Cl)cccc2Cl)noc1C`, the activation is -1.38% (inactive).
With `COC(=O)Cc1cc(=O)oc2c(C)c(O)ccc12`, the activation was 3.75% (inactive).
As for `CN(C)CCCN(C(=O)c1ccc(S(=O)(=O)N2CCCCCC2)cc1)c1nc2ccc(Br)cc2s1`, the activation is 20.8% (active).
Then `CCCCCCCCCCOC(=O)Cn1c(COc2ccc(C)cc2)[n+](C)c2ccccc21`, with -1.93% (inactive); and `N#CC1(NC(=O)COC(=O)CCN=C2NS(=O)(=O)c3ccccc32)CCCCC1`, with 0.35% (inactive).
Then `C=CCN(C(=O)Nc1ccc2oc(C)nc2c1)c1ccccc1`, with -0.77% (inactive); and `COC(=O)c1ccc(OCC(O)CN(CCO)CC(O)Cn2ccc3ccccc32)cc1` (configuration not stated), with 3.04% (inactive).
`CCCc1nc2c(c(=O)c3ccccc3n2C)c(=O)n1C1CCCCCC1`: the activation was 52.1% (active).
For the compound `COc1cc(OC)c2ccc(=O)oc2c1C(CCN1CCN(c2ccccc2)CC1)c1ccc2c(c1)OCO2` (configuration not stated), the activation was -1.49% (inactive).
Then `Cc1ccc(O)c(NC(=O)COc2cc(C)ccc2C)c1`, with 0.92% (inactive); and `O=C(CNC(=O)c1ccccc1)Oc1ccc([N+](=O)[O-])cc1`, with 2.42% (inactive).
As for `Cc1ccc(NC(=S)NC(=O)c2ccc(-c3ccccc3)cc2)cc1`, the activation was 1.22% (inactive).
In the case of `CCOC(=O)C1=C(NC(=S)NC(=O)c2ccccc2)c2ccccc2CC1(C)C`, the activation is 25.1% (active).
Then `CCc1c(C)sc(NC(=O)OC)c1C(=O)N1CCOCC1`, with -0.45% (inactive); and `O=S(=O)(c1cccc(Cn2nnc(-c3ccc(F)cc3)n2)c1)N1CCOCC1`, with 18.4% (inactive); and `CN(C)CCN(C(=O)C1=COCCO1)c1nc2ccc(Cl)cc2s1`, with 1.72% (inactive).
As for `COc1ccc(C(=O)NC(=S)NNC(=O)c2c(-c3ccccc3)noc2C)cc1`, the activation was 46.7% (active).
In the case of `O=C(Nc1ccc(-n2ccnc2P(=O)(O)c2ccccc2)cc1)c1ccccc1Br`, the activation is -0.12% (inactive).
Then `COc1ccc(OC)c(NC(=S)N2CCc3ccccc3C2)c1`, with -1.2% (inactive); and `CN(C)c1ccc(C=C2C(=O)OC3(CCCC3)OC2=O)cc1`, with 3.44% (inactive).
For `O=C(CCCN=C1NS(=O)(=O)c2ccccc21)OCC(=O)c1ccc(F)c(F)c1` the value was 30.8% (active); for `CCN(CC)c1ccc(C(=O)Nn2c(C)nc3ccccc3c2=O)cc1`, 3.66% (inactive); for `Cc1cccc(OCC(=O)NC(=S)Nc2ccccc2N2CCOCC2)c1`, -0.15% (inactive).
As for `N#CCCN(C(=O)COC(=O)c1ccc2c(c1)OCCO2)c1ccccc1`, the activation is 1.54% (inactive).
For `COc1ccc(S(=O)(=O)N(C)CC(=O)N2CCCC2)cc1` the value was 1.27% (inactive); for `Cc1ccc(S(=O)(=O)N2CCN(C(=O)N3CCOCC3)CC2)c(C)c1`, 0.27% (inactive); for `C=CCSc1nc(N)cc(=O)[nH]1`, 0.06% (inactive).
Then `Cc1cc(C(=O)NC2CCN(Cc3ccccc3)CC2)n[nH]1`, with 0.51% (inactive); and `CCCn1nc(C(=O)N2CCCc3ccccc32)c2ccccc2c1=O`, with -1.8% (inactive).
Then `CCOc1cc(/C=C(\C#N)c2nc(-c3cccs3)c(NC(C)=O)s2)ccc1O`, with 23.4% (active); and `CCCCCCCCCCCCN1C(=O)CSC1c1cccnc1` (configuration not stated), with -0.53% (inactive).
For `Cc1ccc(OCC(=O)NNC(=S)NCc2ccccc2)cc1`, the activation is -1.15% (inactive).
As to `NC(=O)C1=C[C@H](c2csc3ccccc23)C[C@H](OCc2ccc(CO)cc2)O1`, the activation is 25.9% (active).
For `Cc1ccc(OS(=O)Nc2cccc3nccnc23)cc1` (configuration not stated) the value was 0.23% (inactive); for `CC1(C)CC[C@@]2(C(=O)O)C(C1)C1=CCC3[C@@]4(C)CC[C@H](O)C(C)(C)C4CC[C@@]3(C)[C@]1(C)C[C@H]2O` (some centres not stated), 30.7% (active).
For `COC(=O)C1(S(=O)(=O)C2(C(=O)OC)CCCC2)CCCC1` the value was -0.45% (inactive); for `CC1(C)CC[C@]2(C(=O)O)CC[C@]3(C)C(=CCC4[C@@]5(C)CC[C@H](O)C(C)(C)C5[C@H](O)C[C@]43C)[C@@H]2C1` (some centres not stated), 2.18% (inactive).
For `Cc1cccc(NC(=O)C(C)N2C(=O)C3C4CC(C(Br)C4Br)C3C2=O)c1` (configuration not stated) the value was 8.44% (inactive); for `O=C(NCCCc1ccccc1)C(=O)NCC1OCCN1S(=O)(=O)c1ccccc1` (configuration not stated), -0.3% (inactive); for `CN(C)S(=O)(=O)c1ccc(Oc2ccc(S(=O)(=O)N(C)C)cc2)cc1`, 23.4% (active).
As for `Cc1cc(N2C(=O)C(O)=C(C(=O)c3ccc(C)o3)C2c2ccc(OCc3ccccc3)cc2)no1` (configuration not stated), the activation was 0.01% (inactive).
Take `CCc1noc(C)c1C(=O)NNC(=O)c1ccc(F)cc1`: the activation was 0.43% (inactive).
Regarding `O=C(OCCN=C1NS(=O)(=O)c2ccccc21)c1cccc([N+](=O)[O-])c1`, the activation was 1.88% (inactive).
`COc1cc(OC)c(-n2cc(-c3ccc(Cl)cc3)[nH]c2=O)cc1Cl`: the activation is 42.2% (active).
Consider `COc1cc(NC(=O)CSC(=S)N2CCCC2)c(OC)cc1Cl`, for which the activation was -1.55% (inactive).
As for `Cc1ccc(-n2ncc3c(Nc4cccc(C(=O)O)c4)ncnc32)cc1`, the activation was -1.04% (inactive).
Then `CCN(CC)CCC(c1cc(OC)c(OC)c(OC)c1)c1c(OC)cc(OC)c2c(-c3ccccc3)cc(=O)oc12` (configuration not stated), with 2.08% (inactive); and `NC(=O)c1ccsc1NC(=O)COC(=O)COc1ccc(C=O)cc1`, with 16.4% (inactive).
`O=c1c2ccccc2nc2n1C(CSCc1ccccc1)CS2` (configuration not stated): the activation is 0.87% (inactive).
As for `O=C(NCCC1CCCCN1S(=O)(=O)c1ccc(Cl)cc1)C(=O)NCc1ccco1` (configuration not stated), the activation is -1.1% (inactive).
As to `O=C(O)c1ccc2c3c(cccc13)C(=O)N(OS(=O)(=O)c1ccccc1)C2=O`, the activation was 0.06% (inactive).
For `CCCc1cc(=O)[nH]c(SCC(=O)N2CCN(S(=O)(=O)c3ccc(C)cc3C)CC2)n1` the value was -1.06% (inactive).
For `CCOC(=O)Cn1c(-c2cccnc2Cl)nc2ccccc21` the value was 0.33% (inactive); for `O=C(CCCN1CCc2[nH]c3ccc(F)cc3c2C1)c1ccc(F)cc1`, 24.7% (active).
As to `CCS(=O)(=O)N1CCCC(C(=O)NCCCN(C)Cc2ccccc2)C1` (configuration not stated), the activation is -0.22% (inactive).
Then `C=C(C)CSc1nnc(-c2ccc(C)cc2)n1N`, with -2.48% (inactive).
Turning to `S=C(NCC1COc2ccccc2O1)Nc1ccc(Br)cc1` (configuration not stated), the activation was 6.93% (inactive).
For `COc1ccc(C(=O)NNC(=S)NC(=O)c2ccccc2)cc1`, the activation was 55% (active).
For `CCOC(=O)N1CCN(C(=O)CSc2nc(=O)n3cccc(C)c3n2)CC1` the value was -0.13% (inactive); for `Cc1ccccc1NC(=O)NCC1CCN(Cc2cccc(Cl)c2)CC1`, 1.57% (inactive); for `Cc1ccc(-c2nn(-c3ccccc3)cc2/C=N/NC(=O)c2ccc3c(c2)OCO3)cc1`, -1.39% (inactive).
Then `C=CCNC(=O)/C=C/c1ccc(C(C)C)cc1`, with -2.22% (inactive); and `COc1cc(OC)cc(C(=O)N[C@H](C(=O)OCC(=O)NC(C)c2ccccc2)C(C)C)c1` (some centres not stated), with 76.7% (active).
For `CCOC(=O)N1CCN(C(=O)C2CC(c3ccc(F)cc3)=NO2)CC1` (configuration not stated) the value was 0.22% (inactive).
`COc1ccc(C(=O)NNC(=O)c2cc(C)[nH]n2)cc1`: the activation was -1.68% (inactive).
For `CC(=O)c1ccc(NC(=S)NC(=O)CC(C)C)cc1` the value was -2.1% (inactive); for `Cc1cc2nc3c(=O)n(Cc4ccccc4)c(=O)[nH]c3nc2cc1N`, 52.9% (active).
For `COc1ccc(CN2C(=O)CC(Cc3ccc(C)cc3)C2=O)cc1OC` (configuration not stated) the value was -1.49% (inactive).
On to `COc1ccc(NS(=O)(=O)c2ccc(NC(=O)c3ccc(N(C)S(C)(=O)=O)cc3)cc2)cc1`, for which the activation is 2.34% (inactive).
Consider `CCCCCCCCCCCCC(NC(C)=O)(C(=O)OCC)C(=O)OCC`, for which the activation was 1.74% (inactive).
For `c1ccc2c(c1)OCC(CNc1ncnc3nc[nH]c13)O2` (configuration not stated), the activation was 80.8% (active).
For `Cc1cc(C)cc(OCC(=O)NC(C)c2ccccc2)c1` (configuration not stated) the value was -2.21% (inactive).

(Values after PubChem BioAssay AID2435 (The Scripps Research Institute Molecular Screening Center, 2010).)
